The campaign covered roughly 2,300 compounds. About 790 (34%) were called active. No rule for the calls is given here. The list shows a part of the results. Results with a measured potency or affinity are listed apart.
Assay: THP-1 cell cytotoxicity, dose response, cytotoxicity control for non-replicating M. tuberculosis project (AID 489025)
Conditions: THP-1 cell viability; series mostly up to 40 µM

Structure (SMILES)	outcome
CC(=O)c1c(O)cc(=O)n(-c2ccccc2)c1-c1ccc(C)cc1	inactive
O=C(N/N=C/c1ccc(O)cc1)c1cccc(C(F)(F)F)c1	inactive
O=C(Nc1nnc(C2=COCCO2)o1)c1cccc(C(F)(F)F)c1	inactive
Cc1cc(NC(=O)COC(=O)COc2ccc(C(=O)c3ccccc3)cc2)no1	inactive
CC1=NN(C(=O)c2ccccc2Cl)C(O)(c2ccccc2)C1 (stereo not drawn)	inactive
CC1=NN(C(=O)COc2ccccc2)C(O)(c2ccccc2)C1 (stereo not drawn)	inactive
CC1=NN(C(=O)c2ccc(C)o2)C(O)(c2ccccc2)C1 (stereo not drawn)	inactive
CC1=NN(C(=O)c2ccccc2F)C(O)(c2ccc(Cl)cc2)C1 (stereo not drawn)	inactive
CSc1ccc(COC(=O)CCS(=O)(=O)c2ccc(C)cc2)cc1	inactive
CCc1nnc(NC(=O)CN2CCN(c3ccccc3F)CC2)s1	inactive
CCOC(=O)COc1c(-c2ccc(OC)cc2)oc2ccccc2c1=O	inactive
O=C(OCc1nnc(-c2ccccc2)o1)c1cc([N+](=O)[O-])ccc1Cl	inactive
CCCOc1ccc(N2CC(C(=O)Nc3ccccc3F)CC2=O)cc1 (stereo not drawn)	inactive
O=C(NC(=S)N1CCN(Cc2ccc3c(c2)OCO3)CC1)c1ccc(Cl)cc1	inactive
Nc1ccc(Nc2ccccc2)cc1	inactive
CC(C)=CCN1CCN(CCC2=C(C)CCCC2(C)C)CC1CCO (stereo not drawn)	inactive
CC(C)c1ccc(OCC(=O)NC2=NCCS2)cc1	inactive
O=C(Oc1ccccc1)c1ccc(NC(=O)c2ccco2)cc1	inactive
O=C(/C=C/Nc1ccccc1O)c1ccco1	inactive
CC1=NN(C(=O)COc2ccccc2C)C(O)(c2ccc(Cl)cc2)C1 (stereo not drawn)	inactive
CC(C)(C)OC(=O)N/N=C\c1ccc(OC(=O)c2ccco2)cc1	inactive
O=C(Nc1nccs1)c1ccc(Br)cc1	inactive
O=C(CNC(=O)c1ccc(Br)cc1)c1ccc(Br)cc1	inactive
O=C(CNC(=O)c1ccccc1)OC1CCCCC1	inactive
O=[N+]([O-])c1ncccc1Oc1nc(-c2cccnc2)nc2ccccc12	inactive
CCOc1ccc(N2CC(=O)Nc3ccccc3NCC2=O)cc1	inactive

Structure (SMILES)	outcome
COC(=O)c1ccc(COC(=O)c2ccccn2)cc1	inactive
CCOc1ccc(OCc2ccc(C(=O)OCc3ccccn3)o2)cc1	inactive
CCOc1cc(/C=N/NC(=O)c2ccccn2)ccc1OC(=O)c1cccs1	inactive
O=C(N[C@@H]1C[C@H]2CC[C@@H]1C2)c1ccco1	inactive
Clc1ccc(SCCOCCN2CCc3ccccc3C2)cc1	inactive
O=C(OCn1nnc2ccccc2c1=O)c1cccs1	inactive
COc1ccccc1C1=NOC(COC(=O)c2ccc([N+](=O)[O-])cc2)C1 (stereo not drawn)	inactive
Fc1ccc(-c2nnc(CSc3nnc(-c4cccs4)o3)o2)cc1	inactive
COc1cccc(OCc2nnc(-c3cccs3)o2)c1	inactive
Fc1ccc(-c2nnc(-c3ccc(F)cc3)o2)cc1	inactive
Cc1ccc(-c2nnc(-c3cccs3)o2)cc1	inactive
O=C1N=c2ccccc2=C1c1c(O)n(-c2cccc(F)c2)[nH]c1=O	inactive
CCCn1nnnc1NCc1ccc(C(C)C)cc1	inactive
Cc1ccnc(-n2c(C)cc(/C=C3\C(=O)NC(=S)N(C)C3=O)c2C)c1	inactive
CCn1c(O)c(C(=O)CC2NCCc3ccccc32)c(=O)n(CC)c1=S (stereo not drawn)	inactive
Cc1cc(C)c2c(=O)n(CC(=O)Nc3cccc(Cl)c3C)sc2n1	inactive
CCOc1ccc(NC(=O)CCc2ccc(C)o2)cc1	inactive
COC(=O)COc1ccc(-c2ccccc2)cc1C=O	inactive
Cc1ccc(OC(=O)CCS(=O)(=O)c2ccc(C)cc2)cc1	inactive
COC(=O)c1ccc(COC(=O)CCS(=O)(=O)c2ccc(C)cc2)cc1	inactive
COc1ccc(-c2cc(=O)oc(-c3cccc(C)c3)n2)cc1	inactive
COc1ccc(-c2cc(O)cc(O)c2)cc1	inactive
COc1ccc(OCCOC(=O)CCS(=O)(=O)c2ccc(C)cc2)cc1	inactive
COC(=O)COc1ccc2c(=O)c(-c3ccccc3)coc2c1	inactive
Cc1cc(Br)ccc1OCC(=O)NNC(=O)C(=O)Nc1ccccc1	inactive
O=C1CCCC(O)=C1C=Nc1ccc2c(c1)oc1ccccc12	inactive

Structure (SMILES)	outcome
C(#CCN1CCOCC1)COCc1ccccc1	inactive
CC(CCc1ccccc1)NC(=O)COC(=O)c1cccs1 (stereo not drawn)	inactive
Cc1nc2scc(-c3ccccc3)c2c(=O)o1	inactive
CCN(CC)c1ccc(NC2CC(=O)N(CCc3ccc(OC)cc3)C2=O)cc1 (stereo not drawn)	inactive
O=C(OCc1nnc(-c2ccccc2)o1)c1ccc(Br)o1	inactive
CCCOC(=O)c1ccc(NC(=O)C2C3C=CC(O3)C2C(=O)O)cc1 (stereo not drawn)	inactive
C=CCNc1nc(C(=O)OCC(=O)c2cccc(Br)c2)cs1	inactive
Fc1cccc2sc(N3CCCC3)nc12	inactive
Cc1ccc(NC(=S)C2=C(O)c3sccc3N(C)S2(=O)=O)cc1	inactive
Cc1ccc(C(=O)N/N=C/C=C/c2ccccc2)cc1	inactive
O=C(CCNc1ccc(Cl)c(C(F)(F)F)c1)c1ccco1	inactive
O=C(NCCSc1ccccc1)c1ccc(Br)cc1	inactive
C/C(=N\NC(=O)c1ccccc1)c1nc2ccccc2n1C	inactive
COc1ccc(NC(=O)c2nc3ccccc3s2)cc1	inactive
CN(C)c1ccc(NC(=O)COC(=O)c2cc(Cl)ccc2[N+](=O)[O-])cc1	inactive
CCOC(=O)CNc1ccc(C(=O)OCC)cc1[N+](=O)[O-]	inactive
CC(C)=CCN1CCN(Cc2cn(C(C)C)c3ccccc23)CC1CCO (stereo not drawn)	inactive
COc1cccc2cc(-c3nc4ccccc4[nH]3)c(=O)oc12	inactive
CSc1nc(=S)cc(C)[nH]1	inactive
CC(NC(=O)c1cc([N+](=O)[O-])cc([N+](=O)[O-])c1)c1ccc(-n2ccnc2)cc1 (stereo not drawn)	inactive
COc1ccccc1NC(=O)c1cnc(SC)nc1	inactive
COc1cccc(NC(=O)c2cnc(SC)nc2)c1	inactive
Cc1ccc(S(=O)(=O)NCc2ccc(C(=O)NCCCN3CCC(Cc4ccccc4)CC3)cc2)cc1	inactive
Nc1c(Cl)cc(Cl)cc1C(=O)OCC(=O)N1CCCC1	inactive
COc1ccccc1-c1nnc(-c2ccc(C)cc2)o1	inactive
COc1ccccc1-c1cc(SC)c(C#N)c(=O)o1	inactive
